High-throughput results deposited in PubChem by National Center for Advancing Translational Sciences (NCATS).
NPSR antag: neuropeptide S receptor (human) antagonism, cAMP | CHO-NPSR cells, cAMP TR-FRET, antagonist mode | Potency, µM (top dose mostly 38.3 µM), for the others: top-dose activity change, negative = inhibition, usual class: inhibitors | 220,000 compounds, 1% hits | AID 1461; also: nearly all actives have a fitted effect of over 50% in size
Target sequence (Q6W5P4 whole entry, looked up): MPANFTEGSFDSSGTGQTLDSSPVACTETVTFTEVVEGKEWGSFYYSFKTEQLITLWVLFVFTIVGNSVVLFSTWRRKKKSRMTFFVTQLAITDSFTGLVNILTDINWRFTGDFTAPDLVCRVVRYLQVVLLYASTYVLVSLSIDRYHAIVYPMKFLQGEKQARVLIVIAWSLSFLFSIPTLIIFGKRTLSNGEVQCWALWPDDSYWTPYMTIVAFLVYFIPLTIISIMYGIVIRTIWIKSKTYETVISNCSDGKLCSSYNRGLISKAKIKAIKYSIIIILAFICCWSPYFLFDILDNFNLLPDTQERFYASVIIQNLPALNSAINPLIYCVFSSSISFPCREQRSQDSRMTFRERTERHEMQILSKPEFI
Tau fluor cs: counter-screen for tau fibril formation inhibitors; tau K18 P301L Alexa594 fluorescence, heparin fibrillization; 280,000 compounds, 0.93% hits; AID 1463; Potency, µM (highest dose often 57.7 µM), for the others: at the top dose activity change, negative = decrease; also: nearly all actives have a fitted effect of over 55% in size
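Human tau K18 P301L (15 uM unlabeled, 0.24 uM Alexa 594-labeled) in 100 mM sodium acetate pH 7 with 20 uM heparin, 6 hr at 37 C. ThT 30 uM added, 1 hr ambient; Alexa 594 FP and total fluorescence read at 555/632 nm.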
Tau FP inhib: blocks human tau fibril formation measured by polarization. 280,000 compounds, 0.39% hits. P10636. Potency, µM (highest dose often 57.7 µM), for the others: at the top dose activity, negative = inhibition, actives largely listed as inhibitors. AID 1468. K18 P301L tau heparin fibrillization, Alexa594 FP, 6 h; also: nearly all actives have a fitted effect of over 55% in size
Target sequence (P10636 561-689 P618L limits assumed): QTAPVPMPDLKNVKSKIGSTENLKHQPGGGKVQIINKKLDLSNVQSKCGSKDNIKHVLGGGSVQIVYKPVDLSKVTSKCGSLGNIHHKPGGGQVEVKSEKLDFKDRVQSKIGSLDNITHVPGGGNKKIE
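Steps: dispense K18 P301L tau (15 uM plus 0.24 uM Alexa 594 tracer, final) in pH 7 sodium acetate; add compound; add heparin (20 uM final); incubate 6 hr, 37 C; add ThT (30 uM final); after 1 hr ambient, read FP.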
HPGD inh: HPGD (human) dehydrogenase inhibition | P15428 | purified HPGD, NADH fluorescence kinetic, PGE2 substrate | Potency, µM, without a hit: at the highest dose activity change, negative = inhibition, actives largely listed as inhibitors | 150,000 compounds, 4.3% hits | AID 894; active = well fitted inhibition curve with a large enough effect, not every such curve was filed as active; inconclusive = small, poorly fitted or top-dose-only effect, or another doubt; inactive = no such curve, though single readings can be large or run the other way
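NADH formation kinetics: reaction with 30 uM PGE2 and 1 mM NAD+ (final), 20 nM enzyme, Tris-HCl pH 8 with Tween 20, after 15 min compound preincubation at room temperature. Fluorescence change, last versus first of five reads.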
ALDH1A1 inh: ALDH1A1 (human) enzyme inhibition. P00352. Purified ALDH1A1, NADH fluorescence, propionaldehyde substrate. Potency, µM (series often up to 75.3 µM), without a hit: top-dose activity, negative = inhibition, actives largely listed as inhibitors. 220,000 compounds, 7.3% hits. AID 1030; active = well fitted inhibition curve with a large enough effect, not every such curve was filed as active; inconclusive = small, poorly fitted or top-dose-only effect, or another doubt; inactive = no such curve, though single readings can be large or run the other way;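 also: plate controls were no enzyme wells and a reference inhibitor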
Tau ThT inhib: inhibitors of human tau fibril formation, thioflavin T binding; P10636; recombinant tau K18 P301L, heparin-induced fibrillization, ThT fluorescence; Potency, µM (series often up to 57.4 µM), for the others: at the top dose activity, negative = inhibition, usual class: inhibitors; 270,000 compounds, 2.1% hits; AID 1460; also: nearly all actives have a fitted effect of over 55% in size
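Fibril formation assay: tau K18 P301L at 15 uM with trace Alexa 594 label, heparin inducer 20 uM, pH 7 sodium acetate buffer, 37 C for 6 hr; endpoint ThT signal.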
Starred values were filed as active, the others as inactive; u = inconclusive; x = no result shown; [ ] = remark or other dose. In the library only some 9.5% were active in any assay of this set; here they are far more common. Unless noted, calls follow the shape of the dose curve; as a rule, active = well fitted curve in the direction sought with a large enough effect; inconclusive = small, poorly fitted or top-dose-only effect, or another doubt; inactive = no such curve, though single readings can be large; an effect the other way counts as inactive or inconclusive. Unless noted, % is scaled to controls: 0 for no effect and ±100 for the full control effect; potency is read from the fitted curve at half-maximal effect.

SMILES	NPSR antag	Tau fluor cs	Tau FP inhib	HPGD inh	ALDH1A1 inh	Tau ThT inhib
Cc1cc(C)c(CN2C(=O)c3ccccc3S(=O)(=O)c3ccc(C(=O)OCC4CCCO4)cc32)c(C)c1 (stereo unspecified)	x	-10%	-7%	x	x	2%
COc1ncc2nc(C)c(=O)n(C[C@H]3CCCO3)c2n1	x	x	x	-9%	2%	x
Cc1ccc(N(CC(O)COCc2ccco2)S(=O)(=O)c2ccc(C)cc2)cc1 (stereo unspecified)	u	-23%	u	-20%	3.2µM*	32µM*
CN1/C(=C/C2CC(=O)NC2=O)C(C)(C)c2ccccc21 (stereo unspecified)	2%[46.1 µM]	-19%	u	-6%	u	28µM*
O=C(Nc1ccc(S(=O)(=O)N2CCC(C(=O)NC3CCCCC3)CC2)cc1)c1ccco1	-17%[46.1 µM]	-14%	-14%	u	u	-2%
O=C(Cn1cc(C(=S)N2CCOCC2)c2ccccc21)N1CCOCC1	0%[46.1 µM]	0%	-9%	-6%	2%	3%
O=C(O)CCCCCCCCCCP(=O)(c1ccccc1)c1ccccc1	u	-7%	-3%	x	x	-6%
COc1ccc(NC(=O)CSc2ncnc3c2cnn3Cc2ccccc2)cc1OC	-6%[46.1 µM]	-17%	-4%	4%	u	-12%
CCOc1ccc(NC(=O)c2cc(F)c(F)cc2Cl)cc1OCC	-16%	-13%	12%	x	4%	-11%
CC(=O)Nc1sc2c(c1C#N)CCCC2	-12%[46.1 µM]	0%	0%	-9%	-3%	-3%
CC(=O)C1=C(O)C(=O)N(C)C1c1ccccc1[N+](=O)[O-] (stereo unspecified)	6%[7.67 µM]	-14%	u	x	x	16µM*
CCOC(=O)CSc1nc2ccc(NC(=O)CSc3nnnn3Cc3ccccc3)cc2s1	u	-30%	-9%	-11%	14µM*	u
CC(=O)c1ccc(N2CCN(Cc3nc(Cc4ccccc4)no3)CC2)cc1	30%	-16%	10%	x	18µM*	u
COC(=O)c1cc(=O)n(Cc2ccc3c(c2)OCO3)c(=Nc2ccc(F)cc2)s1	u	-9%	7%	-5%	u	-10%
CCOC(=O)c1c(C)[nH]c(C2=NNC(=Nc3ccccc3)SC2)c1C	-27%[46.1 µM]	7.9µM*[quencher]	u	x	13µM*	4µM*
Cc1ccc(S(=O)(=O)n2nc(OC(=O)C3CCCCC3)cc2N)cc1	13%[46.1 µM]	-22%	-6%	-13%	u	u
O=C(CCC1CCCCC1)Nc1ccccc1O	10%[46.1 µM]	-17%	7%	20µM*	u	-11%
CC(=O)c1sc(N/N=C\c2ccc(Br)cc2)nc1C	-26%	u	u	-5%	u	u
CCC(Oc1ccccc1)C(=O)Nc1ccsc1C(=O)OC (stereo unspecified)	-29%	-7%	-15%	u	14µM*	-18%
Cc1ccc(NC(=O)c2ccc3ncsc3c2)cc1S(=O)(=O)N(C)C	-16%	-20%	-12%	x	x	u
CCN(CC)c1ccc(/C=N/NC(=O)c2ccccn2)cc1	39%	-29%	0%	x	x	10µM*
O=C(O)c1ccc(N=C2SCC(=O)N2Cc2ccccc2)cc1	8%	-8%	-5%	x	13µM*	-10%
CC(C)(C)NC(=S)NNC(=O)c1ccc2ncccc2c1	-6%	-6%	-12%	x	u	-14%
CC(=O)Nc1ccc(NC(=O)C/C(C)=N/NC(N)=S)cc1	13%	-4%	-5%	x	22µM*	-5%
COc1ccc(C(=O)c2ccccc2)cc1	10%	-13%	-3%	x	-9%	-9%
O=C(c1cccc([N+](=O)[O-])c1)N1CCCC(C(=O)N2CCCCC2)C1 (stereo unspecified)	9%	-1%	8%	x	x	-1%
CC1(C)Cc2ccccc2/C(=C/C(=O)N2CCCCCC2)N1	7.9µM*	-16%	9%	-11%	u	u
COc1ccc(C(=O)Oc2cc(/C=N/NS(=O)(=O)c3ccccc3)ccc2OC)cc1	-25%[46.1 µM]	u	u	-22%	3.2µM*	-6%
